Most compounds without a hit are left out; they make up all but 5.9% or so of the library.
TGFb inhibitor: TGF-b pathway inhibition. HepG2 CAGA-GFP TGF-b/SMAD3 reporter, GFP fluorescence, 18 h; TGF-beta stimulated, 500 pg/mL final. Potency, µM (doses to about 46.1 µM), for inactives: at the top dose activity, negative = inhibition, hits mostly inhibitors. hit rate 1.2% among 410,000. AID 588855; further: on the % scale 0 is the no-effect control and ±100 the full control effect; nearly all actives have a fitted effect of over 65% in size
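Cell-based qHTS in HEPG2 carrying a CAGA-GFP Smad reporter; compounds added before 500 pg/mL final TGF-beta, 18 h incubation at 37 degrees C, GFP fluorescence quantified per cell by imaging cytometry.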
KB-V1 MDR tox: kills drug-selected multidrug resistant KB-V1 cells. KB-V1 MDR cells viability, CellTiter-Glo, 72 h. Potency, µM (top dose mostly 46.1 µM), actives largely listed as cytotoxic. hit rate 3.4% among 400,000. AID 1347076; further: on the % scale 0 is the no-effect control and ±100 the full control effect; nearly all actives have a fitted effect of over 60% in size
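Following 72 h at 37 degrees C with compound, KB-V1 cell viability was read by CellTiter-Glo luminescence, medium being phenol-red-free DMEM plus 10% FBS; concentration-response parameters came from normalized, curve-fitted qHTS data.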
KB-3-1 cytotox: KB-3-1 parental cell cytotoxicity | KB-3-1 viability, CellTiter-Glo ATP luminescence, 72 h | Potency, µM (series often up to 46.1 µM), actives largely listed as cytotoxic | hit rate 1.4% among 400,000; further: on the % scale 0 is the no-effect control and ±100 the full control effect; nearly all actives have a fitted effect of over 60% in size
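Parental KB-3-1 viability, qHTS format: 72 h compound exposure, 37 °C; CellTiter-Glo; media-only wells and DMSO plates as controls; concentration-effect fits on corrected data.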
S2 tox: reduces viability in counter-screen for ATXN expression inhibitors; S2 cells (HEK-293 line with an ATXN2-luciferase reporter) viability, CellTiter-Fluor protease fluorescence, 24 h; Potency, µM (top dose mostly 56.7 µM), most hits filed as cytotoxic; hit rate 0.49% among 400,000; AID 651635; further: nearly all actives have a fitted effect of over 40% in size
HepG2 tox: counter-screen for TGF-b inhibitors: cytotoxicity in HepG2 cells. Potency, µM (titrated, usually from 46.1 µM), for the others: at the top dose activity change, negative = cytotoxicity, most hits filed as cytotoxic. hit rate 0.76% among 410,000. HepG2 CAGA-GFP viability, ATP luminescence, 18 h
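HepG2 CAGA-GFP cells (1000/well, DMEM with 1% FBS) received compound, then TGF-beta at 500 pg/mL final, and were incubated 18 hours at 37 degrees C. Viability was read by CellTiter-Glo luminescence. Media-only wells were set as complete cell-killing and DMSO as no toxicity.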
ATXN2 expr inh: ATXN2 expression inhibition. Potency, µM (highest dose often 57 µM), for the others: at the top dose activity change, negative = inhibition, most hits filed as inhibitors. hit rate 0.72% among 360,000. HEK-293 ATXN2-luciferase reporter, luminescence, 24 h. AID 1745845; further: on the % scale 0 is the no-effect control and ±100 the full control effect; nearly all actives have a fitted effect of over 55% in size
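qHTS (up to 57 uM final) was run with 24 h compound exposure of reporter cells at 37 °C. Each well was multiplexed: SteadyGlo luminescence measured ATXN2-luciferase expression after a fluorogenic Gly-Phe-AFC viability readout (25 uM final).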
An asterisk follows results filed as active; i = inactive; u = inconclusive; x = no result shown; ! = not confirmed by another sample; [ ] = remark or other dose. The call rests on the fitted dose curve; in most records, active means well fitted curve in the direction sought with a large enough effect; inconclusive means small, poorly fitted or top-dose-only effect, or another doubt; inactive means no such curve, though single readings can be large; an effect the other way counts as inactive or inconclusive. Potency means the concentration at half of the fitted maximal effect.

SMILES	TGFb inhibitor	KB-V1 MDR tox	KB-3-1 cytotox	S2 tox	HepG2 tox	ATXN2 expr inh
O=C(c1cccc(Br)c1)c1cn(-c2ccccc2)nc1C(=O)c1ccccc1	-1%	12µM*	i	i	-27%	-12%
Cc1cccc(Cn2cc(S(=O)(=O)c3cccc(Cl)c3)c(=O)c3cc(F)c(N4CCOCC4)cc32)c1	0%	x	x	x	6%	x
CCCc1ncc(C(=O)O)s1	x	x	x	i	x	13%
O=C(C[N+]12CN3CN(CN(C3)C1)C2)c1ccc(Cl)cc1	1%	i	i	x	-18%	x
N#CC1=C(N)C(C#N)(C#N)[C@H](c2ccoc2)[C@H]2CN(Cc3ccccc3)CC=C12	u	u	5.2µM*	u	11%	-9%
COC(=O)c1c(C(=O)c2ccc(Br)cc2)n(C)c2ccccc12	-21%	21µM*	u	i	-12%	-23%
O=C(/C=C/c1cccc2ccccc12)c1ccncc1	11µM*	2.6µM*	2.9µM*	i	11µM*	u
N#CCCn1cc(C(=O)Nc2ccc([N+](=O)[O-])cc2)c(-c2cc3ccccc3o2)n1	u	i	i	25µM*	-42%	x
CNC(=O)c1cc2n(n1)CCCN(Cc1ccc(F)cc1)C2=O	6%	i	i	i	5%	-7%
CC(C)n1c(=O)c2oc3ccccc3c2n(Cc2ccccc2F)c1=O	7%	x	x	x	-14%	x
CC(=O)c1sc2c(c1OC(=O)c1ccc(Cl)cc1)c(=O)n(-c1ccccc1)c(=S)n2-c1ccccc1	0%	15µM*	u	u	5%	0%
COc1ccc2nc(NC(=O)c3nc(S(=O)(=O)Cc4ccc(C)cc4)ncc3Cl)sc2c1	4.5µM*	x	x	x	-100%	x
O=C(NCCOc1ccc(F)cc1)c1ccccc1SCc1ccccc1	0%	u	i	i	-1%	4%[11.3 µM]
CCc1ccc(C(O)c2ncc(-c3ccc(C(F)(F)F)cc3)[nH]2)cc1 (stereo not drawn)	16µM*	i	i	i	-75%	-17%
CCOc1ccc(NC(=O)c2cc(=O)c3cc(CC)ccc3o2)cc1	-20%	i	i	i	7%	-6%
COc1ccc(-c2[nH]ncc2C(=O)NCc2ccc(F)cc2)cc1	x	x	x	x	-12%	x
O=C(NCc1ccccc1)C1CCCN(S(=O)(=O)c2cccc3nonc23)C1 (stereo not drawn)	-9%	18µM*	i	i	1%	4%
O=C(Nc1ccc(S(=O)(=O)N2CCCC2)cc1)c1cc(=O)c2ccccc2o1	2%	i	i	i	1%	-12%
Cc1cccc(Nc2ncnc3c2cnn3Cc2ccccc2)c1	1%	i	i	i	-23%	x
COC(=O)c1ccc2c(c1)C(C)(C)C(/C=C/c1ccc(OC)c(OC)c1OC)=[N+]2C	10µM*	i	5.2µM*	u	-94%	25µM*
CCN(Cc1nc2cc(Cl)ccc2c(=O)[nH]1)C(=O)c1cc(C2CC2)nn1-c1ccccc1	u	i	i	u	-6%	-1%
CC(=O)N1CCCC1c1nc2ccccc2n1Cc1ccccc1 (stereo not drawn)	4%	i	i	i	2%	3%
O=S(=O)(c1ccccc1C(F)(F)F)N1CCN(c2nc(-c3cccs3)nc3ccccc23)CC1	-14%	i	i	x	-29%	x
CCS(=O)(=O)N1CCc2cc(C(=O)NCCc3ccccc3)ccc21	6%	i	i	i	-1%	25%
Cn1nnnc1SCC(=O)NCCc1ccc(Cl)cc1	-13%	i	i	i	16µM*	-1%
SMILES	TGFb inhibitor	KB-V1 MDR tox	KB-3-1 cytotox	S2 tox	HepG2 tox	ATXN2 expr inh
Cc1ccc(NC(=O)c2cc(S(=O)(=O)N3CCC(C)CC3)cn2C)cc1Cl	-12%	i	i	i	2%	1%
Cc1ccc(S(=O)(=O)c2nnn3c2nc(NC(C)C)c2sccc23)cc1	10µM*	i	i	x	16µM*	x
COc1ccc(S(=O)(=O)N2CCCCCC2)cc1N(C)S(=O)(=O)c1ccc(C)cc1	u	2.6µM*	i	i	-9%	-10%
COc1ccccc1N1CCN(C(=O)c2cc(N3C(=O)C4C5CCC(C5)C4C3=O)ccc2Cl)CC1 (stereo not drawn)	-12%	4.1µM*	i	i	7%	-11%
Cc1cc(N2CCN(C(=O)c3ccco3)CC2)n2nc(C)c(-c3ccccc3)c2n1	-3%	3.7µM*	u	i	-32%	-22%
CCc1ccc(-c2cc(C)no2)cc1S(=O)(=O)NCc1ccccc1OC	-19%	i	i	u	-29%	x
COC(=O)C1CCCCN1Cc1ccc2c(c1)CN(Cc1cn[nH]c1-c1ccc(F)cc1)CCO2 (stereo not drawn)	x	x	x	i	x	x
CC(=NNC(=O)c1ccncc1)c1ccc(O)cc1O	-1%	i	u	i	10%	14µM*
Cc1ccc(-c2n[nH]c(=S)n2C)cc1Cl	-18%	2.9µM*	4.1µM*	i	-21%	-25%
S=c1[nH]nc(-c2cccs2)n1/N=C/c1cn(-c2ccccc2)nc1-c1cccs1	18µM*	i	i	i	-27%	69%
CCc1ccccc1NC(=O)c1sc2nc3n(c(=O)c2c1C)CCC3	-4%	i	i	x	0%	x
CCCCc1ccc(NC(=O)c2ccc3c(c2)CCN3S(=O)(=O)c2ccccc2)cc1	-22%	i	i	i	-8%	-14%
Cc1ccc(-n2nc(C(=O)c3ccccc3)n3c(=O)c(Cc4ccccc4)nnc23)cc1	u	16µM*	i	i	1%	-12%
COc1cccc(/C=N/n2c(-c3ccco3)nc3ccccc3c2=O)c1	-5%	2.6µM*	i	i	-19%	-9%
O=C(/C=C/c1cccc(Cl)c1)Nc1ncccn1	10%	u	i	i	-1%	63%
O=S(=O)(c1ccccc1)N(CC(O)Cn1c2ccccc2c2ccccc21)c1ccccc1 (stereo not drawn)	u	u	u	u	-40%	u
Cc1cc(C)n(CCC(=O)N/N=C/c2ccccc2O)n1	-12%	8.2µM*	u	u	-35%	u
CC1=C(CC[C@@H](C)CO)OC2CC3C4CCC5CC(O)CCC5(C)C4CC(=O)C3(C)C12 (stereo partly drawn)	2%	u	i	u	-25%	25µM*
CC(C)C(=O)NC(NC(=S)Nc1cccc2cccnc12)C(Cl)(Cl)Cl (stereo not drawn)	23%	23µM*	i	i	0%	-13%
COc1ccc(CCN2C(=O)c3cccnc3C2=O)cc1OC	0%	i	i	i	-73%	-6%
Cc1ccc(S(=O)(=O)Nc2ccc(Cl)cc2)cc1NC(=O)c1cc2c(s1)CCCC2	13µM*	15µM*	i	u	-36%	-14%
CCOC(=O)Cn1c(=O)oc2cc(S(=O)(=O)N3CCN(c4ccccc4F)CC3)ccc21	-20%	i	i	i	-18%	-11%
CCCNC(=O)C1CCN(Cc2cc3ccccc3n2Cc2ccccc2)CC1	u	i	i	u	-35%	u

Bioassay records: PubChem, National Center for Advancing Translational Sciences (NCATS)
